Bioassay records deposited in PubChem BioAssay by National Center for Advancing Translational Sciences (NCATS).
TDP1 cell noCPT: qHTS for Inhibitors of human tyrosyl-DNA phosphodiesterase 1 (TDP1): qHTS in cells in absence of CPT; 15% of 420,000 active; Potency, µM (doses to about 46.2 µM), without a hit: at the highest dose activity change, negative = growth inhibition, hits mostly inhibitors; DT40 Tdp1-/- hTDP1 cells, no CPT, ATP luminescence, 48 h; further: potency means the concentration at half of the fitted maximal effect; nearly all actives have a fitted effect of over 55% in size
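Camptothecin absent (DMSO only). Human TDP1-complemented DT40 knockout cells, 400 cells/well, 37 °C for minimum 48 hr; ATP measured via CellTiter-Glo, 30 min dark incubation, luminescence.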
HT1080 IDH1KD tx: HT-1080 IDH1 knockdown cell toxicity (counter line) | 2% of 360,000 active | HT-1080 IDH1 knockdown viability, ATP luminescence, 48 h | Potency, µM (top dose mostly 46.1 µM), without a hit: at the highest dose activity, negative = toxicity, usual class: cytotoxic | AID 686971;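 further: potency means the concentration at half of the fitted maximal effect; 0% = DMSO wells and -100% = cell-free medium wells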
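Cytotoxicity counter-line: IDH1KD HT-1080, 48 h, CellTiter-Glo. Curves classed by r2, magnitude and activity.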
HT1080NT lethal: kills 2HG-producing HT-1080-NT fibrosarcoma cells. 1.6% of 360,000 active. Potency, µM (highest dose often 46.1 µM), for inactives: at the highest dose activity, negative = less viability, usual class: cytotoxic. HT-1080-NT fibrosarcoma viability, CellTiter-Glo ATP luminescence, 48 h;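 further: NT is the 2HG producing partner of a matched IDH1 knockdown line; potency means the concentration at half of the fitted maximal effect; 0% = DMSO-treated cells and -100% = media-only wells without cells; nearly all actives have a fitted effect of over 55% in size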
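HT-1080-NT fibrosarcoma cells (2HG-overproducing), 750 cells/well in RPMI with 5% FBS, dosed after 2 h and incubated 48 h at 37C. CellTiter-Glo luminescence normalized to DMSO and no-cell wells; concentration-response curves fitted and classed.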
uPA surface inh: blocks generation of uPA at the cell surface. cell surface uPA generation assay, qHTS. Potency, µM (titrated, usually from 38.3 µM), for inactives: top-dose activity change, negative = inhibition, most hits filed as inhibitors. 0.31% of 330,000 active. AID 540303; active means well fitted inhibition curve with a large enough effect; inconclusive means small, poorly fitted or top-dose-only effect; inactive means no such curve, though single readings can be large or run the other way; tested in mouse RAW 264.7 cells; further: potency means the concentration at half of the fitted maximal effect; nearly all actives have a fitted effect of over 55% in size
DT40 TDP1 CPT: growth inhibition of DT40 Tdp1-/-;hTDP1 cells with camptothecin (screen for TDP1 inhibitors); chicken DT40 Tdp1-/-;hTDP1 cells + 20 nM CPT, ATP luminescence, 48 h; AID 686979; Potency, µM (top dose mostly 46.2 µM), for the others: at the top dose activity change, negative = growth inhibition, hits mostly inhibitors; 12% of 420,000 active; further: potency means the concentration at half of the fitted maximal effect; nearly all actives have a fitted effect of over 55% in size
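Chicken DT40 Tdp1-/- cells complemented with human TDP1, 400 cells/well, exposed to compounds plus 20 nM camptothecin for at least 48 h at 37 C; viability read as ATP content by CellTiter-Glo luminescence.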
IL-1B inflam inh: inflammasome signaling inhibition, IL-1 beta readout. THP-1 LPS/ATP IL-1B secretion, AlphaLISA, 16 h; active compounds read low. activity change, % at 57.5 µM. 4.7% of 360,000 active. AID 743279; in the data active means activity change below about -50%; inconclusive means mostly about -30% to -49%
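Secreted IL-1B measured by AlphaLISA bead assay after 16 h compound exposure of THP-1 cells; compounds (final up to 57.5 uM) added 1 h before LPS (250 ng/mL) and ATP (1.25 mM) stimulation; lower signal means less secretion.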
* = called active by the depositor; i = inactive; ? = inconclusive; · = not tested or not shown. Only some compounds are listed: those with a hit (about 19% of all), similar ones and a draw of the others. Unless noted, the call rests on the fitted dose curve; in most records, active means well fitted curve in the direction sought with a large enough effect; inconclusive means small, poorly fitted or top-dose-only effect, or another doubt; inactive means no such curve, though single readings can be large; an effect the other way counts as inactive or inconclusive. Unless noted, on the % scale 0 is the no-effect control and ±100 the full control effect.

SMILES | TDP1 cell noCPT | HT1080 IDH1KD tx | HT1080NT lethal | uPA surface inh | DT40 TDP1 CPT | IL-1B inflam inh
Cc1cc(C)n(-c2nc3ccccc3nc2Nc2ccc(N(C)C)cc2)n1 | -22% | · | · | · | -19% | ·
Cc1cc(C(=O)COC(=O)c2ccc(O)cc2)c(C)n1CC1CCCO1 (centres undefined) | -10% | 0% | -2% | -10% | 11% | 36
COc1ccccc1N1CCNC(C)C1=O (centres undefined) | ? | -3% | -1% | 1% | ? | -3
CC1=NN(c2ccccc2)C(=O)/C1=C/c1c(O)n(-c2ccc(F)cc2)[nH]c1=O | -21% | 2% | -8% | 0% | -10% | -29
COc1ccccc1/C=C/C=N/NC(=O)CCn1cnc2ccccc21 | 10µM* | 15µM* | 10µM* | -13% | 16µM* | -7
COc1ccc(CNc2nc(-c3ccc(OC)cc3)cc(C(F)(F)F)n2)cc1 | 5.8µM* | · | · | · | 13µM* | ·
COc1ccc(C(=O)c2coc3ccc(O)c(CN4CCOCC4)c23)cc1 | ? | -2% | -4% | 3% | 12µM* | -7
COc1ccc(-c2csc(NC(=O)CN3C(=O)NC4(CCCC4)C3=O)n2)cc1 | -3% | 5% | -1% | -4% | -7% | -12
Cc1ccc(N2C(=O)/C(=C/c3cccnc3)SC2=S)cc1 | -28% | 6% | 14% | -4% | 1% | -6
O=C1[C@H](Cc2ccccc2)NCCCC[C@@H](c2ccc(Cl)cc2)N1Cc1ccc(Cl)cc1 | ? | ? | ? | -10% | ? | -50*
CCCc1cc(C(=O)N2CCCC(Cc3cccc(Cl)c3)(C(=O)OCC)C2)n(C)n1 (centres undefined) | 13µM* | ? | ? | -15% | 18µM* | -26
COC(=O)c1ccc(-c2cccc3c2OC(CNC(=O)c2ccc4c(c2)OCCO4)C3)nc1 (centres undefined) | -8% | · | · | · | -22% | ·
Cc1ccc2c(c1)C(=O)N1[C@H]3c4ccccc4OC[C@@H]3[C@H](c3ccccc3)[C@]1(C)C(=O)N2 | ? | -2% | -2% | -44% | ? | -62*
O=C1CCCN1c1ccc(S(=O)(=O)NCc2ccc(F)cc2)cc1 | ? | -1% | -1% | 2% | 21µM* | 45
COc1ccc(-c2cn3nc(N4CCC(C(=O)NCc5cccc(Cl)c5)CC4)sc3n2)cc1 | -29% | · | · | · | ? | ·
Cc1ccc2nc(NC(=O)c3ccccc3F)sc2c1 | ? | -2% | -7% | -9% | 3% | 6
COc1cccc(CNS(=O)(=O)c2c(C(=O)N3CCC(C)CC3)c(C)n(C)c2C)c1 | -4% | · | · | · | -6% | ·
O=C(CN1CCN(c2ccc(O)cc2)CC1)Nc1cc(S(=O)(=O)N2CCCC2)ccc1Cl | 18µM* | -6% | -2% | -24% | ? | -14
COc1ccc(CCNc2oc(COc3ccc(F)cc3)nc2C#N)cc1 | ? | -24% | -29% | 1% | 18µM* | -25
Cc1ccc(-c2n[nH]c(=S)n2C)cc1 | 16µM* | -5% | -1% | -1% | 26µM* | -5
CNc1c(NS(=O)(=O)c2ccc(C3CCCCC3)cc2)c(=O)oc2ccccc12 | -10% | 14% | 21% | 5% | -19% | 16
CCOC(=O)Nc1c(C(=O)OC)[nH]c2cc(OC)ccc12 | 21µM* | -8% | -11% | -9% | ? | 30
